Measured values taken from PubChem BioAssay (EPA / NIEHS).
Where “and” joins values, the source holds several entries; their conditions need not be identical. Equal entries are not always repeated. Some compounds were tested as several samples or in several runs, with calls that do not always agree. Calls of active or inactive are those of the source. Rule for the calls: active = hit-call score of the fitted dose curve at least 0.9, where 1 is the maximum; inactive = score below 0.9.

Tests used:
Conditions in all cases: mRNA level, 48 h; actives raise or lower the signal
[1] = read-out: flavin-containing dimethylaniline monooxygenases 3 (FMO3), FMO3 (gene 2328); assay: LTEA_HepaRG_FMO3: Life Technologies and Expression Analysis (LTEA) Assay for flavin-containing dimethylaniline monooxygenases 3 (FMO3) using HepaRG (AID 2283453);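 for AC50: differentiated human HepaRG liver cells in serum-free induction medium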
Method in brief: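 HepaRG, 48 h exposure, 8-pt half-log series from 100 uM, 0.5% DMSO vehicle, duplicates; FMO3 transcript by Fluidigm TaqMan qRT-PCR, housekeeping-normalized; gain/loss fit vs DMSO.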

[2] = read-out: Cytochrome P450 (CYP1A1), CYP1A1 (gene 1543); assay: LTEA_HepaRG_CYP1A1: Life Technologies and Expression Analysis (LTEA) Assay for Cytochrome P450 (CYP1A1) using HepaRG (AID 2283454)
Method in brief: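 qRT-PCR read-out: CYP1A1 transcript normalized to three housekeeping genes, fitted bidirectionally against 0.5% DMSO vehicle baseline. Human HepaRG cells, 48 h chemical exposure, 8-point half-log series topping at 100 uM.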

[3] = read-out: CFLAR gene, CFLAR (gene 8837); assay: LTEA_HepaRG_CFLAR: Life Technologies and Expression Analysis (LTEA) Assay for CFLAR gene using HepaRG (AID 2283455)
Method in brief: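 HepaRG, 48 h exposure, 8-pt conc-response (100 uM top, half-log), 0.5% DMSO vehicle, duplicates. CFLAR expression by qRT-PCR; ACTB/GAPDH/POLR2A normalization; gain or loss fit vs DMSO baseline.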

[4] = read-out: growth arrest and DNA damage 45 (GADD45A), GADD45A (gene 1647); assay: LTEA_HepaRG_GADD45A: Life Technologies and Expression Analysis (LTEA) Assay for growth arrest and DNA damage 45 (GADD45A) using HepaRG (AID 2283458)
Method in brief: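 Differentiated HepaRG cells were exposed in duplicate for 48 h in serum-free induction medium to 8-point half-log concentrations up to 100 uM in 0.5% DMSO. GADD45A mRNA was measured by TaqMan qRT-PCR, normalized to ACTB, GAPDH and POLR2A, with bidirectional fitting versus DMSO.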

[5] = read-out: Forkhead box O3 (FOXO3), FOXO3 (gene 2309); assay: LTEA_HepaRG_FOXO3: Life Technologies and Expression Analysis (LTEA) Assay for Forkhead box O3 (FOXO3) using HepaRG (AID 2283459)
Method in brief: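 HepaRG, 48 h post-dose; 8 conc., half-log from 100 uM, 0.5% DMSO, duplicates; serum-free induction medium. Readout: FOXO3 mRNA, TaqMan qRT-PCR, housekeeping-normalized. Bidirectional curve fit vs DMSO baseline.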

[6] = read-out: ABC Transporter (ABCB1), ABCB1 (gene 5243); assay: LTEA_HepaRG_ABCB1: Life Technologies and Expression Analysis (LTEA) Assay for ABC Transporter (ABCB1) using HepaRG (AID 2283460)
Method in brief: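 Expression of ABCB1 was quantified by qRT-PCR against three housekeeping genes after human HepaRG cultures received test chemicals for 48 hours. Concentrations spanned eight half-log steps topping at 100 uM in 0.5% DMSO; gain or loss of signal was fitted relative to vehicle.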

[7] = read-out: growth arrest and DNA damage 45 (GADD45B), GADD45B (gene 4616); assay: LTEA_HepaRG_GADD45B: Life Technologies and Expression Analysis (LTEA) Assay for growth arrest and DNA damage 45 (GADD45B) using HepaRG (AID 2283461)
Method in brief: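 qRT-PCR read-out (Fluidigm TaqMan, housekeeping-normalized) of mRNA change in human HepaRG cells after 48 h chemical exposure; 8-point curve, top 100 uM, half-log steps, 0.5% DMSO vehicle; gain or loss fitted relative to DMSO baseline.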

[8] = read-out: ABC Transporter (ABCC3), ABCC3 (gene 8714); assay: LTEA_HepaRG_ABCC3: Life Technologies and Expression Analysis (LTEA) Assay for ABC Transporter (ABCC3) using HepaRG (AID 2283462)
Method in brief: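 qRT-PCR read-out of ABCC3 transcript, normalized to three housekeeping genes (ACTB, GAPDH, POLR2A), after 48 h chemical exposure of human HepaRG cells. Eight half-log concentrations, highest 100 uM, in 0.5% DMSO; gain or loss fitted relative to DMSO baseline.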

Measured: AC50

CC(C)N(C(=O)COc1nnc(C(F)(F)F)s1)c1ccc(F)cc1
inactive: [3] | [4] | [5] | [6] | [7]
active: [1] 40.7 µM | [2] 50 µM

CCCN(CCOc1c(Cl)cc(Cl)cc1Cl)C(=O)n1ccnc1
inactive: [5] | [7]
active: [1] 33 µM | [2] 2.56 µM | [4] 45.8 µM | [6] 3.22 µM

CCN(CC)C(=O)SCc1ccc(Cl)cc1
inactive: [1] | [4] | [5] | [6] | [7]
active: [2] 41.6 µM

CNC(=O)Oc1ccccc1OC(C)C
inactive: [1] | [2] | [4] | [5] | [6] | [7]

O=C(O)CCCOc1ccc(Cl)cc1Cl
active: [2] 50.8 µM
inactive: [1] | [4] | [5] | [6] | [7]

O=S(=O)(O)C(F)(F)C(F)(F)C(F)(F)C(F)(F)C(F)(F)C(F)(F)C(F)(F)C(F)(F)F
inactive: [2] | [4] | [5] | [6] | [7]
active: [2] 22.6 µM

OCCOc1ccccc1
active: [2] 35.1 µM
inactive: [1] | [4] | [5] | [6] | [7]

CCOC1Oc2ccc(OS(C)(=O)=O)cc2C1(C)C (stereo not drawn)
active: [1] 78.3 µM | [2] 50 µM | [4] 89.7 µM | [6] 35.2 µM
inactive: [5] | [7]

CCc1ccc(C(=O)NN(C(=O)c2cc(C)cc(C)c2)C(C)(C)C)cc1
active: [1] 81.9 µM | [6] 13.3 µM
inactive: [2] | [4] | [5] | [7] | [8]

CCC(C)(NC(=O)c1cc(Cl)c(C)c(Cl)c1)C(=O)CCl (stereo not drawn)
inactive: [5] | [7]
active: [1] 80.2 µM | [2] 50.2 µM | [4] 89.8 µM | [6] 89.8 µM

Cc1[nH]c(=O)n(C(C)(C)C)c(=O)c1Cl
active: [2] 24.1 µM | [5] 50 µM
inactive: [1] | [4] | [6] | [7]

CCC(C)Nc1c([N+](=O)[O-])cc(C(C)(C)C)cc1[N+](=O)[O-] (stereo not drawn)
active: [2] 12.9 µM | [6] 13 µM
inactive: [1] | [4] | [5] | [7]

CC(C)OC(=O)Nc1cccc(Cl)c1
active: [2] 50 µM | [4] 50 µM
inactive: [1] | [5] | [6] | [7]

O=C1c2ccccc2C(=O)N1SC(Cl)(Cl)Cl
inactive: [1] | [2] | [4] | [5] | [6] | [7]

CC1(C)C(C=C(Cl)Cl)C1C(=O)OC(C#N)c1ccc(F)c(Oc2ccccc2)c1 (stereo not drawn)
active: [2] 37.7 µM | [6] 24.5 µM
inactive: [1] | [4] | [5] | [7]

N#Cc1c(Cl)c(Cl)c(Cl)c(C#N)c1Cl
inactive: [4] | [6] | [7]
active: [1] 36.6 µM | [2] 23.1 µM | [5] 15.2 µM

COP(=S)(OC)Oc1ccc(SC)c(C)c1
active: [2] 28.8 µM
inactive: [1] | [4] | [5] | [6] | [7] | [8]

O=S1OCC2C(CO1)C1(Cl)C(Cl)=C(Cl)C2(Cl)C1(Cl)Cl (stereo not drawn)
active: [1] 83.4 µM | [2] 50 µM
inactive: [4] | [5] | [6] | [7]

CC(C)(C)C(O)/C(=C\c1ccc(Cl)cc1Cl)n1cncn1 (stereo not drawn)
inactive: [4]
active: [1] 33.8 µM | [2] 9.3 µM | [5] 82.3 µM | [6] 84.4 µM | [7] 87.1 µM

COP(=S)(OC)Oc1ccc([N+](=O)[O-])cc1
active: [2] 44.2 µM
inactive: [1] | [4] | [5] | [6] | [7]

CNC(=O)Oc1cccc(N=CN(C)C)c1
active: [2] 50.2 µM
inactive: [1] | [4] | [5] | [6] | [7]

ClC1C(Cl)C(Cl)C(Cl)C(Cl)C1Cl (stereo not drawn)
inactive: [1] | [4] | [5] | [7]
active: [2] 27.3 µM and 19.9 µM | [6] 1.54 µM and 4.45 µM

COP(=O)(OC)OC=C(Cl)Cl
inactive: [1] | [2] | [4] | [5] | [6] | [7]

N#CN
inactive: [1] | [2] | [4] | [5] | [6] | [7]

Clc1ccccc1-c1nnc(-c2ccccc2Cl)nn1
active: [2] 12.8 µM
inactive: [1] | [4] | [5] | [6] | [7]
